# Screens (PubChem)
# Only some compounds are listed: those with a hit (about 8% of all), similar ones and a draw of the others.
# PTK2B oligo ant: Pyk2 (human) oligomerization antagonism; Q293 cells, Pyk2 FERM NanoBiT luminescence; hits give low values; z-score (the deposit names both 25 µM and 10 µM); 0.83% of 99,000 active;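 active = Z-score of -3 or lower, scaled per plate to the spread of control and sample wells; inactive = z-score above -3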;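 note: negative z-score means lost luminescence so less FERM oligomerization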
# PostGolgi ctrl: inhibits growth of the yeast control strain | 5% of 98,000 active | efflux-deficient yeast background strain, growth absorbance A615, 16 h | AID 738 | inhibition, % at 10 µM
# PostGolgi yeast: growth inhibition of a yeast mutant, post-Golgi transport screen; post-Golgi transport phenotypic cell assay; inhibition, % at 10 µM; 0.9% of 98,000 active; AID 739;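 note: yeast cells grown in 1536-well plates; yeast grown about 18 h at 30C before absorbance read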
# Cav3 T inh: human Cav3.2 channel inhibition, primary screen; Cav3.2-expressing cells, Fluo-4 calcium fluorescence FDSS; hits give low values; B-score at 10 µM; 4% of 100,000 active;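 active = single-dose well whose peak fluorescence ratio is a statistical outlier from its plate by either plate-standardised score or position-corrected B-score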
# * = called active by the depositor; . = no result given. Cut-off read from the data, not from the text of the source, unless noted: active = inhibition above about 30%; inactive = the rest.
SMILES,PTK2B oligo ant,PostGolgi ctrl,PostGolgi yeast,Cav3 T inh
O=C(CCS(=O)(=O)c1cccc2nsnc12)NC1CCCCC1,-0.98,-7,9,0.85
CC1=CC(C)(C)Nc2ccc(OC(=O)C(Cc3ccccc3)N3C(=O)c4ccccc4C3=O)cc21 (stereo not given),-0.73,3,1,-1.7
C=C(C)Cn1c(=S)[nH]c2ccccc2c1=O,0.24,6,3,-0.12
O=C1OC(OC2CCCCC2)(c2ccccc2)c2ccccc21 (stereo not given),-0.62,39*,6,-0.76
CCCC(=O)Nc1cc(C)c2c(=O)oc3ccccc3c2n1,.,.,.,-3.9*
C=C1CCN(C(C(=O)OC)C(C)C)S(=O)(=O)c2ccccc21 (stereo not given),.,.,.,0.23
Cc1cc(=O)oc2c1ccc1oc(/C(=N/O)c3ccccc3)c(C)c12,-3.7*,35*,16,-0.017
CC(C)(C)c1cc(NC(=O)COc2ccc(Br)cc2)n(-c2ccccc2)n1,-0.51,37*,4,-3
Cc1[nH]nc(-c2ccc(O)cc2O)c1-c1ccc(Cl)cc1,-1.1,85*,16,-4.8*
Cc1nn(-c2cc(N3CCCCC3)ccc2[N+](=O)[O-])c(=O)c2ccccc12,-3.8*,.,.,-0.29
Cc1ccc(N(CN2CCCC2=O)C(=O)c2ccc(OC(C)C)cc2)cc1,-1.1,32*,-1,0.011
CCOC(=O)c1c(C)oc2c1cc(O)c1ccccc12,-1.6,39*,-6,0.48
O=C(c1ccccc1)n1nc(-c2ccccc2)nc1NCc1ccco1,.,8,0,.
C/C=C1\COC(C(=O)NCCN2CCCC2)(C(F)(F)F)C=C1C=C1CCCCC1 (stereo not given),.,.,.,-2.6
O=C1CC(c2ccccc2)Cc2nc(N3CCc4ccccc4C3)ncc21 (stereo not given),-0.14,46*,5,-6.2*
CC1(C)CC(=O)C2=C(C1)NC(SCC(=O)Nc1ccccc1)=C(C#N)C21CCCCC1,-2,3,0,0.011
CC1(C)CC(=O)C2=C(C1)OC1=C(C(=O)CC(C)(C)C1)C2c1ccc(O)cc1O,-0.77,-5,3,-4.7*
O=S(=O)(c1ccc(-c2csc(-c3cccnc3)n2)cc1)N1CCCCC1,-2.7,41*,-1,-0.23
Cc1cc(Cl)ccc1NC(=S)NCCC(c1ccccc1)c1ccccc1,-0.15,14,1,-3.6*
Cc1ccc(N2C(=O)N(CC(=O)C(C)(C)C)c3ccccc3S2(=O)=O)cc1,.,.,.,-2.6
CCOC(=O)c1cccc(C(=O)OCC)n1,0.43,6,-4,0.067
COc1ccc(S(=O)(=O)N2CCCC(C(=O)NC3CCCCC3)C2)cc1 (stereo not given),0.78,32*,-2,0.39
COc1cc(NC(=O)CN2CCN(S(=O)(=O)c3ccc(C(C)C)cc3)CC2)cc(OC)c1,-1.1,20,-3,-4.2*
C[C@H](NC(=O)Nc1ccc2c(c1)OCCO2)C(=O)O,1.3,2,15,0.67
O=S(=O)(Nc1ccc(-n2cccc2)cc1)c1ccc(Cl)cc1Cl,-0.61,67*,-4,-2.2
SMILES,PTK2B oligo ant,PostGolgi ctrl,PostGolgi yeast,Cav3 T inh
COc1ccc(OC)c(S(=O)(=O)N2CCN(c3c(C)cccc3C)CC2)c1,.,29,-2,-7.3*
Cn1c(/N=C/c2cccs2)nc2ccccc21,0.47,9,-1,3*
Cc1ccc(-c2nnn(CCC(=O)NC3CCCC3)n2)cc1,0.83,6,2,-0.34
O=C1CC(C2CCCO2)C(=O)N1c1cccc(Cl)c1 (stereo not given),0.25,10,-10,-0.061
Cc1nn(-c2ccccc2)c(Cl)c1C(=O)Nc1nnc(C2CCCC2)s1,-0.61,4,-4,-5*
Cc1ccccc1Nc1nc(N)nc(CN2C(=O)NC3(CCCCC3C)C2=O)n1 (stereo not given),1.3,-6,-10,1.1
CC(C)c1nc(NCCN2CCOCC2)c(C#N)c2c1COC(C)(C)C2,0.03,60*,13,0.38
CC(Sc1nc2ccccc2n1C)C(=O)NC(c1ccccc1)c1ccccc1 (stereo not given),-4*,.,.,-9.3*
COc1cccc(CNc2ccc(Br)cn2)c1O,-1.1,12,-4,-6.5*
CCOC(=O)N1CCN(C(=O)C(c2ccccc2)c2ccccc2)CC1,0.37,6,6,-3.8
O=C(CSc1nc2ccccc2o1)N1CCN(C(=O)c2ccco2)CC1,0.76,9,-5,0.31
O=C1c2ccccc2C(=O)N1CCCc1c[nH]c2ccc(Cl)cc12,-0.68,.,.,.
O=S(=O)(/N=C/c1c(O)ccc2ccccc12)c1cccs1,.,-9,-2,-0.015
Cc1ccccc1Cn1c2ccccc2c2cnn(CC(=O)N3CCN(c4ccccc4)CC3)c(=O)c21,.,42*,0,-3.6
CSCC[C@H](NC(=O)CCNC(C)=O)c1nc2ccccc2[nH]1,-0.36,0,18,-1.3
Cc1[nH]nc(-c2ccc(OCc3cnn(-c4ccccc4)c3)cc2O)c1Oc1ccccc1F,-1.3,42*,1,-0.026
S=C(Nc1cccc(Cl)c1)Nc1ccccc1Oc1ccccc1,-0.82,15,16,-7.2*
O=C(CN1CCN(c2ncc(C(F)(F)F)cc2Cl)CC1)N1CCN(c2ncc(C(F)(F)F)cc2Cl)CC1,1.7,30*,-4,-3.2*
CC1Cc2ccccc2N1c1ncnc2c1nnn2Cc1ccccc1 (stereo not given),-1.9,42*,10,-1.5
CCOC(=O)c1nnc(-c2ccc(C)cc2)nc1Oc1ccc(Cl)cc1Cl,0.98,35*,12,-1.3
CCOC(=O)C(C)Sc1nc(-c2ccco2)cc(C(F)(F)F)c1C#N (stereo not given),-0.24,12,-6,-1.6
CC1(C)CC(=O)C=C(c2ccc3c(c2)OCO3)C1,.,.,.,-0.38
Cc1ccc(C2c3c(-c4ccccc4O)n[nH]c3C(=O)N2Cc2ccncc2)cc1 (stereo not given),-2.4,-2,-6,0.78
Cc1cc(C)nc(SCc2nnc(SCC(=O)Nc3nc(-c4ccccc4)cs3)n2-c2ccccc2)n1,-0.25,-9,-8,-8.4*
NC(=O)c1sc2nc(N3CCCCC3)c3c(c2c1N)CCCC3,0.98,44*,-4,-0.1
SMILES,PTK2B oligo ant,PostGolgi ctrl,PostGolgi yeast,Cav3 T inh
CCC(=O)Nc1cc(NC(=O)CSc2ncc(-c3ccc(F)cc3)n2Cc2ccco2)ccc1C,0.46,3,11,-8.8*
CCCCC(=O)NC1(C(F)(F)F)C(=O)N(CC(C)C)C2=C1C(=O)CC(C)(C)C2 (stereo not given),-0.29,31*,-4,-0.48
CC(=O)C1=C(c2ccccc2)NC(=O)NC1c1ccccc1OCC(=O)NCc1ccccc1 (stereo not given),-2.2,1,4,-1.2
CCCOc1ccc(C(=O)N2CCN(c3ccc(N)cc3Cl)CC2)cc1,-3.9*,13,-6,-0.037
Cc1cc(NC(=O)CSc2nnc(COc3cccc(C)c3C)n2Cc2ccco2)no1,0.21,11,-10,-1
CC(C)C[C@H](NC(=O)OC(C)(C)C)C(=O)N/N=C/C1=Cc2ccccc2OC1C (stereo not given in full),-0.68,28,8,-4.4*
Cc1ccc(S(=O)(=O)C2(C(=O)N3CCN(C4CCCCC4)CC3)CC2)cc1,0.11,12,4,-5.2*
CC1(C)Cc2c(sc3c2c(=N)n(Cc2ccco2)c(=O)n3Cc2ccc(F)cc2)CO1,-0.85,64*,14,-2.5
CCN(CC)c1nc2ccccc2nc1-n1nc(C)cc1C,-0.26,43*,-10,-0.89
